Results on 13 compounds are retold here after PubChem BioAssay (NCI).

Structures are written as SMILES. This is part of a sample that, as a whole, favours compounds with a hit. Of some 83,000 tested, about 20% had one in any assay.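 In brief: 96-well plates, 48 h treatment, single concentration, percent growth endpoint.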 Unmarked numbers belong to inactive results. Active and inactive are the calls of the source. How the source made its calls: active means growth percent below 10; inactive means the rest.

Some test systems named below: NCI-H23 lung; NCI-H226 lung; NCI-H322M lung; HOP-62 NSCLC; NCI-H460 lung; HOP-92 NSCLC; NCI-H522 lung; A549/ATCC NSCLC; 786-0 renal; COLO 205 colon.
Assay in all cases: NCI-60 one-dose screen, 48 h (100 = growth as untreated, 0 = no growth, -100 = all killed)
Common to all, as to conditions: 10 µM unless noted

On to `CN([O-])c1nc(N(C)[O-])nc(N2CCOCC2)n1.CN([O-])c1nc(N(C)[OH2+])nc(N2CCOCC2)n1.[Fe+3]`, for which the growth in the test on NCI-H23 lung is 100% [100 µM]; in the test with NCI-H226 lung it was 101% [100 µM]; in the test on NCI-H322M lung, 104% [100 µM]; with HOP-62 NSCLC it was 165% [100 µM]; with NCI-H460 lung it was 36.1% [100 µM]; with HOP-92 NSCLC it was 61.7% [100 µM]. Also, the growth with NCI-H522 lung is 52.9% [100 µM]; with A549/ATCC NSCLC it was 72.7% [100 µM]; in the test on 786-0 renal it was 114% [100 µM]; with COLO 205 colon, 144% [100 µM].
`O=C(Cn1cc(CN2CCCCCC2)nn1)Nc1ccc2c(ccn2Cc2ccccc2)c1`: the growth was 96.4% in the test with NCI-H23 lung; 81.5% in the test on NCI-H226 lung; 94.8% in the test with NCI-H322M lung; 80.6% with HOP-62 NSCLC; 102% in the test with NCI-H460 lung; 64% in the test with HOP-92 NSCLC. For the same compound, the growth with NCI-H522 lung was 86.9%; with A549/ATCC NSCLC it was 92.3%; in the test with 786-0 renal, 87.8%; in the test on COLO 205 colon it was 88.9%.
For `COC(=O)c1cc(-c2ccccc2)[nH]c1N/N=C/c1c(Cl)cccc1Cl`, the growth was 14.2% with NCI-H23 lung; 37.9% in the test with NCI-H226 lung; 34.6% in the test with NCI-H322M lung; -28.2% (active) in the test on HOP-62 NSCLC; -3.25% (active) with NCI-H460 lung; 10.5% in the test on HOP-92 NSCLC. Moreover, the growth in the test on NCI-H522 lung is -41.9% (active); in the test with A549/ATCC NSCLC it was 21.7%; with 786-0 renal it was 9.31% (active); with COLO 205 colon, 12.5%.
Regarding `COc1ccc(C2=Nc3c/c(=C\c4c(O)[nH]c5ccc(Cl)cc45)ccc3=N2)cc1`, the growth in the test with NCI-H23 lung is 52.1%; in the test with NCI-H226 lung, 66.5%; in the test on NCI-H322M lung it was 81.9%; in the test on HOP-62 NSCLC it was 28.2%; in the test with NCI-H460 lung, 43.5%; in the test on HOP-92 NSCLC it was 52.8%. For the same compound, the growth in the test on NCI-H522 lung is 29.3%; in the test with A549/ATCC NSCLC, 62.5%; in the test with 786-0 renal, 43.6%; with COLO 205 colon, -9.26% (active).
Consider `CC(=O)n1nc(C(=O)OC(C)C)c2cc(C)c(C)cc21`, for which the growth in the test on NCI-H23 lung was 95.2%; with NCI-H226 lung, 96.4%; in the test with NCI-H322M lung, 101%; with HOP-62 NSCLC it was 92.1%; with NCI-H460 lung, 98.7%; in the test with HOP-92 NSCLC, 67.1%. Further, the growth in the test on NCI-H522 lung is 88.8%; in the test on A549/ATCC NSCLC, 82.2%; in the test with 786-0 renal, 80.9%; with COLO 205 colon, 102%.
For `C=C1C(=O)O[C@H]2[C@H]1CC/C(COC(=O)N[C@H]1C[C@H](O[C@H]3C[C@](O)(C(=O)CO)Cc4c(O)c5c(c(O)c43)C(=O)c3c(OC)cccc3C5=O)O[C@@H](C)[C@H]1O)=C\CC[C@@]1(C)O[C@@H]21`, the growth with NCI-H23 lung was 91.1%; in the test with NCI-H226 lung, 58.2%; with NCI-H322M lung, 98.7%; with HOP-62 NSCLC it was 78.7%; with NCI-H460 lung, 63.4%; in the test with HOP-92 NSCLC, -5.4% (active). The growth is -50.2% (active) in the test on NCI-H522 lung, 77.2% in the test with A549/ATCC NSCLC, 43.1% with 786-0 renal and 36.2% in the test on COLO 205 colon.
As to `Oc1ccc(CN2CCC(N3CCCCC3)CC2)c2cccnc12`, the growth with NCI-H23 lung was 19%; in the test with NCI-H226 lung, 69.8%; in the test with NCI-H322M lung, 31.3%; with HOP-62 NSCLC, 5.32% (active); with NCI-H460 lung, 9.43% (active); in the test with HOP-92 NSCLC, -11.8% (active). Further, the growth in the test on NCI-H522 lung was -1.28% (active); with A549/ATCC NSCLC it was 17.4%; in the test on 786-0 renal it was 48.2%; in the test on COLO 205 colon, 112%.
For `CO/N=C(/C)c1ccc(NC(=O)CSc2nnc(-c3ccncc3)n2-c2ccccc2)cc1`, the growth is 46.9% in the test with NCI-H23 lung; 24.2% in the test on NCI-H226 lung; 84.9% in the test on NCI-H322M lung; 39.2% in the test with HOP-62 NSCLC; 15.9% in the test on NCI-H460 lung; 3.16% (active) in the test on HOP-92 NSCLC. In addition, the growth with NCI-H522 lung was -8.08% (active); in the test with A549/ATCC NSCLC, 68.4%; with 786-0 renal, -43.1% (active); in the test with COLO 205 colon, 104%.
As to `CN(CCOc1ccc(C#N)cc1)CCOc1ccc(C#N)cc1`, the growth was 56.5% in the test with NCI-H23 lung; 62% in the test on NCI-H226 lung; 87.1% with NCI-H322M lung; 46% in the test with HOP-62 NSCLC; 120% in the test with NCI-H460 lung; 63.3% in the test on HOP-92 NSCLC. For the same compound, the growth in the test on NCI-H522 lung was 86.6%; with A549/ATCC NSCLC, 60.2%; with 786-0 renal, 26.3%; in the test on COLO 205 colon, 52.1%.
Take `COc1ccc(-c2csc(N(C(=O)N3CCN(c4cc5c(cc4F)c(=O)c(C(=O)O)cn5C4CC4)CC3)c3ccccc3)n2)cc1`: the growth in the test with NCI-H23 lung was 4.28% (active); in the test with NCI-H226 lung it was 28.5%; in the test on NCI-H322M lung, 4.9% (active); in the test on HOP-62 NSCLC, 9.2% (active); with NCI-H460 lung, 3.65% (active); in the test with HOP-92 NSCLC, -18.1% (active). In addition, the growth in the test with NCI-H522 lung was -21.8% (active); with A549/ATCC NSCLC, 13.6%; in the test with 786-0 renal, 19.6%; with COLO 205 colon, 17.9%.
For the compound `O=C(CSc1nc2ccc([N+](=O)[O-])cc2[nH]1)Nc1ccc(F)cc1`, the growth is 40.4% in the test on NCI-H23 lung; 48.9% in the test with NCI-H226 lung; 86.5% in the test on NCI-H322M lung; 105% in the test with HOP-62 NSCLC; 56.8% in the test with NCI-H460 lung; -6.84% (active) in the test with HOP-92 NSCLC. Further, the growth is 30.1% in the test with NCI-H522 lung, 58.2% in the test with A549/ATCC NSCLC, 62.7% in the test on 786-0 renal and 68.3% with COLO 205 colon.
For the compound `CCOC(=O)c1cn2ncnc(Oc3ccc(NC(=O)NC4CCCCC4)c(Cl)c3)c2c1C`, the growth in the test on NCI-H23 lung is 68.8%; in the test with NCI-H226 lung it was 92.6%; in the test on NCI-H322M lung it was 85.2%; in the test with HOP-62 NSCLC, 79.9%; in the test with NCI-H460 lung, 96.4%; with HOP-92 NSCLC, 86.8%. In addition, the growth in the test on NCI-H522 lung is 67.1%; in the test on A549/ATCC NSCLC it was 58.7%; in the test on 786-0 renal it was 81.6%; with COLO 205 colon it was 96.9%.
Consider `CNC(=O)c1cc(Oc2ccc3c(c2)sc2nc(-c4cc(OC)c(OC)c(OC)c4)cn23)ccn1`, for which the growth in the test on NCI-H23 lung is 61.1%; with NCI-H226 lung, 49%; in the test on NCI-H322M lung, 72.5%; with HOP-62 NSCLC, 66.8%; in the test with NCI-H460 lung it was 66.2%; in the test on HOP-92 NSCLC it was 15.8%. Besides, the growth in the test with NCI-H522 lung is 50.4%; in the test with A549/ATCC NSCLC it was 63.6%; with 786-0 renal, 68.1%; in the test on COLO 205 colon it was 16.7%.
